Compound activity: PubChem BioAssay, National Center for Advancing Translational Sciences (NCATS)
Shiga inhibitor: A qHTS for Small Molecule Inhibitors of Shiga Toxin | Vero cells, Shiga toxin protein synthesis inhibition reporter | inhibition, % at 38.7 µM | 290,000 compounds, 9.2% hits | AID 2315, 2010; in the data active means inhibition mostly above about 28%, no sharp cut-off; inactive means mostly below about 43%; further: 0% is about no effect
LASV entry inh: qHTS for Inhibitors of binding or entry into cells for Lassa Virus. 300,000 compounds, 1.2% hits. Potency, µM (top dose mostly 37.9 µM), without a hit: at the highest dose activity change, negative = inhibition, hits mostly inhibitors. Lassa virus pseudotype entry inhibition, cell reporter; calls by dose curve; tested in HEK293 cells; further: potency means the concentration at half of the fitted maximal effect; on the % scale 0 is the no-effect control and ±100 the full control effect; nearly all actives have a fitted effect of over 50% in size
Marburg entry inh: qHTS for inhibitors of binding or entry into cells for Marburg Virus; AID 540276, 2011; Potency, µM (series often up to 37.8 µM), inactives show at the top dose activity change, negative = inhibition, usual class: inhibitors; 300,000 compounds, 1.8% hits; Marburg virus pseudotyped entry inhibition, cell reporter; calls by dose curve; tested in HEK293 cells; further: potency means the concentration at half of the fitted maximal effect; on the % scale 0 is the no-effect control and ±100 the full control effect
AMA1 RON2 block: qHTS for Inhibitors of AMA1-RON; Towards Development of Antimalarial Drug Lead: Primary Screen. AlphaScreen AMA1-biotinylated RON2 peptide binding. 360,000 compounds, 0.2% hits. Potency, µM (series often up to 58.2 µM), without a hit: top-dose activity change, negative = inhibition, actives largely listed as inhibitors; active means well fitted inhibition curve with a large enough effect; inconclusive means small, poorly fitted or top-dose-only effect; inactive means no such curve, though single readings can be large or run the other way;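 further: potency means the concentration at half of the fitted maximal effect; 0% = vehicle wells and -100% = peptide control; nearly all actives have a fitted effect of over 45% in size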
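AMA1 (3D7) with his tag at 25 nM final met compounds first, then biotinylated RON2 peptide at 25 nM; detection used donor plus acceptor beads, 10 µg/mL apiece, read by AlphaScreen after 30 min at room temperature.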
CHX counter: Cycloheximide Counterscreen for Small Molecule Inhibitors of Shiga Toxin; cell reporter, cycloheximide protein synthesis inhibition counterscreen; max response, %; 300,000 compounds, 12% hits; AID 2314, 2010; in the data active means max response mostly above about 13%, no sharp cut-off; inactive means mostly below about 14%; further: read at 38.3 µM for the half of the compounds with a filed dose; 0% is about no effect
* hit, by the source's call; ? = inconclusive; · = no result shown; ! = repeats disagree; [ ] = dose if it differs, or a comment. The entries come from a sample that favours hits as a whole.

SMILES | Shiga inhibitor | LASV entry inh | Marburg entry inh | AMA1 RON2 block | CHX counter
COc1ccccc1CNc1nc(Nc2ccccc2-n2cccn2)c2sccc2n1 | · | · | · | -21% | ·
COC(=O)c1cc(NC(=O)c2cc3ccccc3o2)cc(C(=O)OC)c1 | -3 | · | · | 0% | -3
O=C(CSc1ccc2ccccc2n1)Nc1ccc(N2CCOCC2)cc1 | 49* | 0% | -29%[46.1 µM] | -25% | 31*
O=C(CSc1nc(=O)[nH]c2c1CCCC2)NCc1ccc(Cl)cc1 | · | -2%[46.1 µM] | · | · | ·
Cc1nnsc1C(=O)Nc1cc(Cl)ccc1Cl | -2 | -21% | 9% | 8% | -5
O=C(CN1C(=O)c2ccccc2S1(=O)=O)c1ccc(Cl)cc1Cl | · | 0.56µM* | 0.28µM* | 3% | ·
Cc1ccc(SCC(=O)NC(=O)Nc2ccc3c(c2)OCCO3)c(C)c1 | -6 | -6% | 6% | 0% | -4
Cc1cccc(C(=O)OC(C)C(=O)NCC2CCCCC2)c1O (stereo not drawn) | · | 15% | 20% | 10% | ·
CCCC/C(O)=C1\C(=O)CCCC1=NCCc1c(C)[nH]c2ccc(OC)cc12 | -3 | ? | 8.9µM* | -29% | -2
Cc1ccc2c(CN3CC(C)CC(C)C3)cc(=O)oc2c1C (stereo not drawn) | 7 | 5% | -35% | -13% | 6
O=C(NCCCN1CCOCC1)c1cc(-c2ccc(O)cc2)on1 | 19 | · | · | 8% | 2
Cc1nn(Cc2ccccc2)c(C)c1/C=N/NC(=O)CNc1cccc(C(F)(F)F)c1 | -6 | · | · | 6% | 8
Cc1[nH]c2ccccc2c1/C=N/Nc1ccc(F)cc1F | 30* | 7% | 26% | · | 31*
COc1cccc(NC(=O)CSc2nc(=O)[nH]c3c2CCCC3)c1 | · | 4%[46.1 µM] | · | · | ·
O=[N+]([O-])c1nn(-c2ccc3c(c2)OCCO3)n(O)c1=NCCC1=CCCCC1 | 49 | -2% | 13% | ? | 25*
O=C(NNC(=O)c1cccs1)c1ccc(Cl)c([N+](=O)[O-])c1 | -2 | 9% | 16% | 13% | -1
CC(C)(C)S(=O)(=O)c1ccc(S(=O)(=O)C(C)(C)C)s1 | -5 | · | · | · | 0
O=C(COc1ccc(Cl)cc1Cl)N/N=C/c1ccc[nH]1 | 35* | · | · | 8% | 44*
CCOC(=O)c1ccc(N2Cc3ccccc3C2)cc1O | 65* | 7% | -2% | 4% | 46*
CCN(CC)S(=O)(=O)c1ccc(C)c(NC(=O)CNCc2ccccc2OC)c1 | 31 | ? | 4.5µM* | 4% | 0
COc1cc(SSc2cc(OC)cc([N+](=O)[O-])c2N)c(N)c([N+](=O)[O-])c1 | 18 | · | · | ? | 8
Cc1csc(=N)n1-c1ccc(Cl)cc1 | 176* | ? | -8% | -5% | 59*
Cc1cc(C)nc(N/N=C/c2cccc([N+](=O)[O-])c2)n1 | 29 | -4%[46.1 µM] | ? | 38% | 12
CCCCOc1cccc(C(=O)NC(=S)Nc2cccnc2)c1 | -4 | ? | ? | 2% | 10
CC1CN(S(=O)(=O)c2cccc(-c3cn4ccccc4n3)c2)CC(C)O1 (stereo not drawn) | -21 | ? | ? | -7% | 19
SMILES | Shiga inhibitor | LASV entry inh | Marburg entry inh | AMA1 RON2 block | CHX counter
O=C(c1ccc([N+](=O)[O-])cc1)N1CCSC1c1ccccc1Cl (stereo not drawn) | 11 | 0% | 0%[46.1 µM] | -13% | 7
CC(=O)N/C(=C/c1ccc2c(c1)OCO2)C(=O)Nc1ccccc1 | 80* | 6%[46.1 µM] | ? | 9% | 27*
CC(=O)C1=NN(c2ccccc2)C(c2ccc3c(c2)OCO3)N1c1ccccc1 (stereo not drawn) | 24 | -17% | 1% | 23% | -1
c1ccc(Cc2c(-c3ccccc3)nc3c4ccccc4ccn23)cc1 | · | · | · | -8% | ·
NC(=O)c1cccnc1Nc1ccccc1Cl | 56* | 3% | 15% | -9% | 30*
O=c1c2[nH]c3cccc(Cl)c3c2ncn1CCN1CCCCC1 | -6 | 3% | -9% | -5% | -1
CCCCNS(=O)(=O)c1ccc2nc(-c3cccnc3)cc(C(=O)NCCC)c2c1 | · | -1%[46.1 µM] | · | · | ·
O=C1CN(c2ccccc2)C(=S)N1C(=O)c1ccc(Br)cc1 | 96* | ? | ? | 111% | 43*
CCN(CC)c1ccc2c(cc1=O)[C@@H](NC)CCc1cc(OC)c(OC)c(OC)c1-2 | 15 | 1.1µM* | 4µM* | -7% | 8
CCN(CC)S(=O)(=O)c1ccc(N2CCOCC2)c(NS(=O)(=O)c2cc(C(C)(C)C)ccc2C)c1 | -6 | 8.9µM* | ? | -18% | -2
Cc1ccc2[nH]c3c(c2c1)CCCC3=O | 22 | 14% | -18%[46.1 µM] | 15% | 17*
CCCC(=O)Nc1ccc(Nc2ccccc2)cc1 | 35* | 0% | ? | -1% | 23*
CC(C)(C)c1cc[n+](C2=C([O-])c3ccccc3C(=O)/C2=N\S(=O)(=O)c2cccs2)cc1 | 73* | ? | 10µM* | -10% | 41*
CN(/N=C/c1ccncc1)c1cnn(-c2ccc(F)c(Cl)c2)c(=O)c1Cl | 46* | 0% | -7% | -5% | 27*
C/C(=N\NC(=O)c1ccccc1)c1ccc(N2CCCCC2)cc1 | 77* | -1% | 17% | -4% | 48*
Clc1ccc(Cn2c(/C=C/c3ccco3)nc3ccccc32)cc1 | 187* | -4% | ? | 6%[11.6 µM] | 216*
COC1OC2COC(c3ccccc3)OC2C(OC(C)=O)C1OC(C)=O (stereo not drawn) | · | ? | 16% | 21% | ·
CN(c1ccc(C(=O)Nc2ccccn2)cc1)S(=O)(=O)c1ccccc1 | 90* | -22% | 17% | -1% | 32*
c1ccc(Oc2cccc(OCCCCN3CCCC3)c2)cc1 | 8 | -18% | 21µM* | ? | 1
O=C(NNS(=O)(=O)c1ccccc1)c1csc(-c2cccnc2)n1 | -9 | 3% | ? | -6% | -2
CCS(=O)(=O)N1CCC(n2c(C(F)(F)F)nc3cccnc32)CC1 | · | -8%[46.1 µM] | · | · | ·
CSc1ccc(C(=S)N2CCN(C)CC2)cc1 | 10 | -5% | -8% | -6% | 9
Cc1ccc(C(=O)CCC2CCCCC2=O)cc1 (stereo not drawn) | 101* | ? | ? | -1% | 33*
COc1ccccc1C(=O)Nc1ccncc1 | · | 22%[46.1 µM] | -13%[46.1 µM] | 8% | -4
COc1ccccc1OCCn1nnc2ccccc21 | 104* | ? | 14% | 15% | 34*
SMILES | Shiga inhibitor | LASV entry inh | Marburg entry inh | AMA1 RON2 block | CHX counter
COc1ccccc1CNC(=O)c1ccc2c(c1)nc(C)n2-c1cccc(C)c1 | · | -13%[46.1 µM] | · | · | ·
Cc1ccc(OCCSc2nc3ccccc3n2CCC(=O)O)cc1C | · | -6%[46.1 µM] | · | · | ·
CCc1ccc(C(=O)C(C)OC(=O)CNS(=O)(=O)c2ccc(C)cc2)cc1 (stereo not drawn) | · | ? | 7% | -10% | ·
COC(=O)Nc1nnc(-c2ccncc2)s1 | 5 | ? | 18% | 2% | 3
O=C(NNC(=S)NCc1ccccc1)c1ccc2c(c1)OCO2 | 14 | 15% | 6% | 61%[11.6 µM] | 7
CN(N=O)c1ccc(O)c(O)c1 | · | ? | 18µM* | · | ·
C=CC[C@@H]1C=C(C(=O)OC)N(C(=O)C(F)(F)F)[C@@H](c2ccccc2Br)[C@@H]1C | · | · | 9%[14.2 µM] | · | ·
Cc1c(/C=N/NC(=O)c2cc(C(C)(C)C)[nH]n2)c2ccccc2n1C | -3 | -4% | 13%[46.1 µM] | 3% | -3
